# Rows were chosen to be rich in hits. Some 12% of all compounds tested hit in one or more screens of this group.
# Sfp inh: inhibitors of Bacillus subtilis Sfp phosphopantetheinyl transferase; Potency, µM, hits mostly inhibitors; AID 1490; Q9F4F7; 3.5% of 310,000 active; Biochemical Sfp PPTase activity, qHTS;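 note: the enzyme is Sfp with the accession as filed and its product quenches rhodamine fluorescence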
#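 Fluorescence-quenching assay: 15 nM Sfp-PPTase preincubated 15 min at room temperature with compound, then 5 uM rhodamine-CoA and 12.5 uM BHQ-2-labelled YbbR peptide added. Fluorescence (ex 525/em 598 nm) read at start and after 30 min; difference gives rate.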
# HP1b chromo inh: HP1-beta chromodomain-methylated histone interaction inhibition; 0.56% of 390,000 active; AlphaScreen HP1-beta / biotin-H3K9me3 peptide binding; Potency, µM (highest dose often 114 µM), actives largely listed as inhibitors; note: nearly all actives have a fitted effect of over 70% in size
#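 Compound inhibition of the preformed complex between 50 nM HP1-beta and 50 nM biotinylated H3K9me3 peptide was read by AlphaScreen. Buffer was PBS pH 7.4 with 0.01% Tween-20. Incubations ran 30 min at room temperature, with 10 ug/mL donor/acceptor beads.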
# BAZ2B block: inhibitors of human BAZ2B bromodomain; Potency, µM (doses to about 114 µM), actives largely listed as inhibitors; AlphaScreen BAZ2B-H3K14Ac peptide displacement; 4.4% of 360,000 active; note: nearly all actives have a fitted effect of over 60% in size
#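 Compounds, titrated to a top concentration of 110 uM, were incubated 30 min at room temperature with preformed BAZ2B/acetyl-K14 H3 peptide complex (50 nM each). Proximity signal was measured by AlphaScreen after 20 min with beads.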
# JMJD2A Tudor: blocks the human JMJD2A Tudor domain | AlphaScreen JMJD2A-Tudor / H3K4me3 peptide binding | Potency, µM (doses to about 114 µM), actives largely listed as inhibitors | 4.4% of 390,000 active; note: nearly all actives have a fitted effect of over 50% in size
# Target sequence (O75164 whole entry, looked up, the tested form may be a part): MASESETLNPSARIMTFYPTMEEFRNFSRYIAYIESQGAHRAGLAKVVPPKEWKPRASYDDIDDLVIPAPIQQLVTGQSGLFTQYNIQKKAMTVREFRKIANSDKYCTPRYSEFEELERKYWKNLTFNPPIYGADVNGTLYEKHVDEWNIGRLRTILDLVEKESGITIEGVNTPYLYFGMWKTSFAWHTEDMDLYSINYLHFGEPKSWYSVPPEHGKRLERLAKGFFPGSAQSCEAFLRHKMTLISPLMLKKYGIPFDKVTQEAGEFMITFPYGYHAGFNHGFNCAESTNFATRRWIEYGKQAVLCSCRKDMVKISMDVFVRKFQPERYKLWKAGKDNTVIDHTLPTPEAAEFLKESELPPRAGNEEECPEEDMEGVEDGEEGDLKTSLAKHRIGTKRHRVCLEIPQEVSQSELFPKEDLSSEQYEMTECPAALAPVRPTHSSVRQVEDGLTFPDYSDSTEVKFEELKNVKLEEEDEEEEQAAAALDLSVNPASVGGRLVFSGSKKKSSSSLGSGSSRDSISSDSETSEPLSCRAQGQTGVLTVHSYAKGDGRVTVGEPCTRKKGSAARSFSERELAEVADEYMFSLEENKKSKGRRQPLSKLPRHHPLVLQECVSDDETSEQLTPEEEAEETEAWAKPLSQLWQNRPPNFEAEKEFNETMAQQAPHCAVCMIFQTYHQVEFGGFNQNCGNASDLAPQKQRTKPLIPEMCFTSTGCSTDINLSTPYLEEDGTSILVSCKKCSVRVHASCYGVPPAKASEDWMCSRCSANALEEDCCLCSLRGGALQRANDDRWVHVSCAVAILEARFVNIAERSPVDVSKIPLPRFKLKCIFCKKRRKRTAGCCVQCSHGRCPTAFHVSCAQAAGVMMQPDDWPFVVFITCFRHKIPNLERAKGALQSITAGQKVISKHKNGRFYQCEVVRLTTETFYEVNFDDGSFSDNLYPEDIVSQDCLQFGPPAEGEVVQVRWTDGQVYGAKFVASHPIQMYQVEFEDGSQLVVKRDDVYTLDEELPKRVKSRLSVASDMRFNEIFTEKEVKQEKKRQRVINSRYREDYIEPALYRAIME
# L3MBTL1 inh: blocks human L3MBTL1. Q9Y468. Potency, µM (series often up to 57.1 µM), hits mostly inhibitors. 0.66% of 230,000 active. AlphaScreen L3MBTL1–H3K9me1 peptide binding; note: nearly all actives have a fitted effect of over 60% in size
#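 AlphaScreen assay: L3MBTL1 (50 nM final) was preincubated 30 min at room temperature with biotinylated H3(1-15)K9me1 peptide (75 nM final), then 30 min with library compounds; streptavidin donor and nickel chelate acceptor beads (10 ug/mL final) added, 30 min dark.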
# G9a block: blocks human histone lysine methyltransferase G9a; G9a H3K9 monomethylation, AlphaScreen, 2 h; Potency, µM (highest dose often 102 µM), usual class: inhibitors; 8.8% of 350,000 active; Q96KQ7; AID 504332; note: nearly all actives have a fitted effect of over 75% in size
#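 Enzyme 20 nM + cpd, 15 min RT; add b-H3K9 pep 500 nM / SAM 20 uM; 2 h RT; anti-H3K9me1 Ab 0.5 ug/mL + SA donor / anti-rabbit acceptor beads 20 ug/mL each, 10 min; AlphaScreen read.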
# Hits are given with their value; – = inactive; ? = inconclusive; · = no result given; [ ] = dose if it differs, or a comment. Calls come from the whole dose curve; as a rule, active = well fitted curve in the direction sought with a large enough effect; inconclusive = small, poorly fitted or top-dose-only effect, or another doubt; inactive = no such curve, though single readings can be large; an effect the other way counts as inactive or inconclusive.
SMILES,Sfp inh,HP1b chromo inh,BAZ2B block,JMJD2A Tudor,L3MBTL1 inh,G9a block
CN(Cc1nc2ccccc2[nH]1)C(=O)C1CCC(=O)N(CCc2cccc(F)c2)C1 (centres undefined),–,–,–,–,·,–
COc1cc(NC(=O)Cn2c(C)cc(C)c(C#N)c2=O)cc(OC)c1,·,–,–,–,·,–
Nc1c(C(=O)NCc2ccco2)c2nc3ccccc3nc2n1CCc1ccccc1F,56µM,–,–,–,·,?
CC(=C\c1ccco1)/C=C1/SC(=S)N(CC(=O)O)C1=O,28µM,–,50µM,–,40µM,40µM
Cc1ccccc1C(=O)NC(=S)Nc1ccccc1[N+](=O)[O-],–,–,?,–,–[11.4 µM],?
COc1ccc(CCC(=O)NNC(=O)c2cccs2)cc1,·,–,–,–,–,–[2.33 µM]
Cc1cccc(N2C(=O)C(O)=C(C(=O)c3cccs3)C2c2ccc(F)cc2)n1 (centres undefined),–,–,?,–,–,?
COc1ccc(CNc2ncnc3ccc(-c4ccc5c(c4)OCO5)cc23)c(OC)c1,–,·,·,·,·,–[0.501 µM]
N#Cc1c(NC(=O)/C=C/C(=O)O)sc2c1CCN(Cc1ccccc1)C2,–,–,50µM,?,·,?
Cc1cc(C(=O)OCC(=O)N2CCOCC2)c2ccccc2n1,–,?,–,35.5µM,–,–
O=C1OC2(c3ccccc31)c1cc(I)c(O)c(I)c1Oc1c2cc(I)c(O)c1I,14µM,·,10µM,·,3.2µM,?
CCCCNC(=O)CCCN1C(=O)c2ccccc2Sc2ncccc21,·,–,–,–,·,–
O=C(Cn1c(=O)n(-c2ccc(F)cc2)c(=O)c2sc3ccccc3c21)NC1CCCCC1,·,–,–,–,·,–
COCCCN(CC(=O)Nc1ccc(N2CCOCC2)cc1)S(=O)(=O)c1ccc(Cl)cc1,–,?,·,79.4µM,–,?
O=C(N/N=C/c1cc(Br)ccc1OC(=O)c1ccc(Br)cc1)c1ccncc1,–,?,50.1µM,89.1µM,·,–
Cc1ccc(NCc2n[nH]c(=S)n2-c2ccccc2)cc1,?,–,?,?,–,1.6µM
CC(Oc1ccc(Cl)cc1)C(=O)NNC(=S)NC(=O)c1ccco1 (centres undefined),–,–,–,–,–,11µM
O=c1c(-c2ccccc2)nc2cncnc2n1Cc1ccccc1,–,·,·,·,·,–[0.501 µM]
Cc1ccnc(SCC(=O)c2ccc(Br)s2)n1,79µM,–,–,–,–,18µM
CCCOc1ccc(C2=NC(c3ccc(F)cc3)=Nc3ccc(OC)cc3N2)cc1,·,–,10µM,?,·,–
O=C(CCC1N=C2c3ccccc3N=C(SCc3ccc(F)cc3)N2C1=O)NC1CCCCC1 (centres undefined),·,–,–,–,·,–
Cc1ccccc1OCC(=O)Nc1ccc(N2CCOCC2)cc1N1CCOCC1,·,–,–,–,–,10µM
COc1ccc(N(Cc2cccs2)C(=O)COc2cccc(Cl)c2)cc1,·,–,–,–,·,–
O=C1/C(=C/c2ccc([N+](=O)[O-])cc2)C=C(c2ccccc2)N1c1ccc(O)cc1,–,?,10µM,?,·,?
COc1cccc2c1Oc1ncccc1N(C(=O)CCC(=O)NCc1ccc(OC(C)C)cc1)C2,·,–,–,–,·,–
SMILES,Sfp inh,HP1b chromo inh,BAZ2B block,JMJD2A Tudor,L3MBTL1 inh,G9a block
C#CCOCCOCCOCCNc1nc(N2CCOCC2)nc(N2CCN(C(=O)[C@H]([C@@H](C)CC)n3cc(CCCN=C(N)N)nn3)CC2)n1,–,–,–,–,–,50µM
CCC(=O)NCCn1c(C)cc2ccccc21,–,–,–,–,–,44.7µM
O=c1cc(-c2ccccc2)nc2nc(SCc3ccccc3)[nH]n12,–,–,79.4µM,?,·,–[12.7 µM]
CCNc1nc(NCC)n2c(SCC(=O)Nc3ccccc3)nnc2n1,–,–,–,–,–,–
CC(C)C(=O)NC(=S)Nc1ccccc1C(=O)NC1CCCCC1,–,–,–,–,–,50.1µM
CCN(CC)C(=O)C1CCCN(C/C(C)=C/c2ccccc2)C1 (centres undefined),79µM,?,50µM,1.6µM,–,16µM

# From PubChem
